Reference: PubChem BioAssay (NCI)
This is part of a sample that, as a whole, favours compounds with a hit. Of some 79,000 tested, about 15% had one in any assay. Unmarked numbers belong to inactive results. Active and inactive are the calls of the source. Cut-off read from the data, not from the text of the source: active = growth inhibition above about 70%; inactive = the rest.

Columns and labels:
[1] = NCI Yeast Anticancer Drug Screen. Data for the rad50 strain (AID 155);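 note: 0% = growth of vehicle-only cultures of the same strain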; conditions: S. cerevisiae rad50 strain growth inhibition; at 50.0 µM; stronger effect = higher value
Method in brief: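 Cells are treated with compound, grown, and their growth is then scored against vehicle-only cultures of the same repair-deficient yeast strain.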

[2] = NCI Yeast Anticancer Drug Screen. Data for the mec2-1 strain (AID 157); conditions: S. cerevisiae mec2-1 strain, at 50.0 µM, stronger effect = higher value
Method in brief: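 Vehicle-treated cultures served as reference for growth inhibition of compound-exposed mec2-1 yeast.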

[3] = NCI Yeast Anticancer Drug Screen. Data for the sgs1 mgt1 strain (AID 161);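 note: 0% = growth of cultures given vehicle only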; conditions: S. cerevisiae sgs1 mgt1 strain, at 50.0 µM, stronger effect = higher value
Method in brief: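 Genetically altered yeast, compound exposure, growth inhibition relative to vehicle.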

[4] = NCI Yeast Anticancer Drug Screen. Data for the cln2 rad14 strain (AID 165);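 note: 0% = growth equal to vehicle treated cultures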; conditions: S. cerevisiae cln2 rad14 strain, at 50.0 µM, stronger effect = higher value
Method in brief: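 Each compound was tested on cln2 rad14 yeast. Inhibition of growth was calculated against vehicle-exposed controls.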

[5] = NCI Yeast Anticancer Drug Screen. Data for the bub3 strain (AID 167); conditions: S. cerevisiae bub3 mutant strain, at 50.0 µM, stronger effect = higher value
Method in brief: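 Part of a panel of yeast mutants defective in DNA damage repair or cell cycle regulation. Each strain is grown with compound, and inhibition is calculated relative to solvent-treated cultures.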

[6] = NCI Yeast Anticancer Drug Screen. Data for the mlh1 rad18 strain (AID 175); conditions: S. cerevisiae mlh1 rad18 strain growth inhibition; at 50.0 µM; stronger effect = higher value
Method in brief: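 Vehicle-treated cultures served as the reference for growth inhibition in a yeast strain carrying DNA damage repair alterations exposed to each compound.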

SMILES	growth inhibition [1] [%]	growth inhibition [2] [%]	growth inhibition [3] [%]	growth inhibition [4] [%]	growth inhibition [5] [%]	growth inhibition [6]
O=C1CCSc2nc(-c3ccc4c(c3)OCO4)nn21	7.2	-8.5	-13.3	15.2	4.6	9.2%
CN(C(=O)CCCO)c1cc([N+](=O)[O-])ccc1OCc1ccccc1	7.6	2.8	-1.2	-0.8	0.7	-0.75%
CCOC(=O)c1c(C#N)c2cnn(-c3ccccc3)c2n2cccc12	14.1	9.8	-2.25	-64.2	-8.25	36.1%
CCOC(=O)NNC(C)(C)C	4.15	4.35	4.5	21.8	-9	-3.7%
CCN(CC)CCCC(C)Nc1c2ccccc2nc2cc(Cl)cc(Cl)c12 (centres undefined)	17.6	4.15	3.1	10.9	9.6	26.8%
CC(C)c1cc(C(C)C)c(B(c2ccccc2)c2ccccc2)c(C(C)C)c1B(c1ccccc1)c1ccccc1	-13.7	4.8	18.4	6.3	6.35	13.9%
O=C1OC(=O)C(=C(c2ccccc2)c2ccccc2)C1=C(c1ccccc1)c1ccccc1	51.8	64.1	48.4	43.5	53.1	76.8% (active)
Nc1ccc(C(=O)O)c([N+](=O)[O-])c1	0.7	-2.45	-0.5	-30.9	-11.7	-2.1%
Cc1n[n+](CC(=O)c2ccccc2)c2sc(N)nn12	-55.8	-31.4	-58.6	-50	-16.1	-70.5%
CCOC(=O)CC(C)C(C(=O)OCC)C(=O)OCC (centres undefined)	1.05	6.15	-9.15	4.15	23.6	14%
COC(=O)C1CCC=CC1OC(C)=O (centres undefined)	1.65	-12.6	2.6	4.45	5.25	3.2%
Cc1cccc2c1NC(O)c1cccn1C2=O (centres undefined)	6.45	2.75	5.55	-22.4	-18.6	-2.4%
CCOC(=O)c1sc(N)nc1C	-17.8	-12.2	-17.2	-21.9	-11.5	0.35%
N#Cc1ccc2ccccc2c1	4.65	-7	3	-4.65	10.7	-16.8%
CC(=O)/C=C(O)/C=C/c1ccccc1	-0.9	5.45	-12.9	9.15	14.9	12.9%
N#CC1=C(Nc2ccccc2)CCC1	5	-11.6	-0.8	-38.8	2.25	-5.4%
Nc1nnc(/C=C/c2ccc(Cl)cc2)o1	-26.5	-8.15	-14.9	2.9	-18.6	-11.3%
CCCSC(=O)Nc1ccc(Cc2ccc(NC(=O)SCCC)cc2)cc1	2.05	-17.3	16.6	21.8	16.4	14.5%
CC(=O)OC1CCC2(C)C3=CCC4(C)C(C(C)=O)=CCC4C3CCC2C1 (centres undefined)	-27.9	-21.9	-29.2	12.6	-22.9	-23.1%
